According to PubChem BioAssay (NCI):
Compounds without any hit were thinned out: in the full panel of roughly 79,000, 15% have a hit. Active and inactive are the calls of the source. Cut-off read from the data, not from the text of the source: active = growth inhibition above about 70%; inactive = the rest.

Assays:
[1] = NCI Yeast Anticancer Drug Screen. Data for the rad52 strain (AID 147);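 note: 0% = growth of vehicle-treated control cultures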; conditions: S. cerevisiae rad52 mutant growth inhibition, active compounds read high
Outline: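 Genetically altered yeast (DNA damage repair defect) treated with compound; inhibition calculated relative to vehicle.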

[2] = NCI Yeast Anticancer Drug Screen. Data for the wt1 strain (AID 149);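 note: 0% = growth of vehicle-treated wt1 cultures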; conditions: S. cerevisiae wt1 strain (SPY 50644) growth inhibition, active compounds read high
Outline: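 Readout: yeast growth inhibition, normalised to vehicle controls, in the wt1 strain exposed to test compounds.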

[3] = NCI Yeast Anticancer Drug Screen. Data for the rad50EPP+ strain (AID 151);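 note: 0% = growth of vehicle-treated control cultures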; conditions: S. cerevisiae rad50 mutant strain, active compounds read high
Outline: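 Strain rad50EPP+; compound exposure; % growth inhibition vs vehicle.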

[4] = NCI Yeast Anticancer Drug Screen. Data for the mgt1 strain (AID 153); conditions: S. cerevisiae mgt1 mutant growth inhibition, active compounds read high
Outline: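 Read-out: yeast growth inhibition vs vehicle control. Strain mgt1, drawn from a panel altered in DNA damage repair or cell cycle control.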

[5] = NCI Yeast Anticancer Drug Screen. Data for the rad50 strain (AID 155);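 note: 0% = growth of vehicle-only cultures of the same strain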; conditions: S. cerevisiae rad50 strain growth inhibition, active compounds read high
Outline: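 Compounds were tested on a yeast strain with an engineered DNA damage repair alteration; the reported value is growth inhibition normalised to vehicle treatment.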

[6] = NCI Yeast Anticancer Drug Screen. Data for the mec2-1 strain (AID 157); conditions: S. cerevisiae mec2-1 strain, active compounds read high
Outline: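 Cells of the genetically defined mec2-1 yeast strain are incubated with test compound. Inhibition of growth is calculated against vehicle-treated controls.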

[7] = NCI Yeast Anticancer Drug Screen. Data for the rad14 strain (AID 159);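 note: 0% = growth of vehicle-treated control cultures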; conditions: S. cerevisiae rad14 strain growth inhibition, active compounds read high
Outline: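 Compound-treated yeast with a defined DNA-repair lesion; growth inhibition normalised to vehicle-treated cultures.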

[8] = NCI Yeast Anticancer Drug Screen. Data for the sgs1 mgt1 strain (AID 161);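 note: 0% = growth of cultures given vehicle only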; conditions: S. cerevisiae sgs1 mgt1 strain, active compounds read high
Outline: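 Inhibition of yeast growth, normalised to vehicle-treated controls, is reported for a strain bearing genetic alterations in DNA damage repair.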

[9] = NCI Yeast Anticancer Drug Screen. Data for the CLN2oe strain (AID 163);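 note: 0% = growth of vehicle-only control cultures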; conditions: S. cerevisiae CLN2oe strain, active compounds read high
Outline: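 Strain altered in cell-cycle control, incubated with compound; growth compared to solvent-treated controls.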

[10] = NCI Yeast Anticancer Drug Screen. Data for the cln2 rad14 strain (AID 165);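 note: 0% = growth equal to vehicle treated cultures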; conditions: S. cerevisiae cln2 rad14 strain, active compounds read high
Outline: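 The screen exposed genetically defined yeast (cln2 rad14) to test compounds and scored growth inhibition relative to vehicle-treated controls.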

[11] = NCI Yeast Anticancer Drug Screen. Data for the bub3 strain (AID 167); conditions: S. cerevisiae bub3 mutant strain, active compounds read high
Outline: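 Growth of a checkpoint-deficient yeast mutant is measured after compound exposure. Values represent inhibition relative to vehicle.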

[12] = NCI Yeast Anticancer Drug Screen. Data for the wt2 strain (AID 169);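 note: 0% = growth of vehicle-treated yeast cultures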; conditions: S. cerevisiae wt2 strain growth inhibition, active compounds read high
Outline: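 Steps: yeast strain treated with compound; growth recorded; inhibition calculated relative to cultures given vehicle alone.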

[13] = NCI Yeast Anticancer Drug Screen. Data for the mlh1 strain (AID 171);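 note: 0% = growth of vehicle-treated control cultures of the same strain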; conditions: S. cerevisiae mlh1 strain growth inhibition, active compounds read high
Outline: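 Yeast screen: mutant strain plus compound, growth scored against vehicle control wells.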

[14] = NCI Yeast Anticancer Drug Screen. Data for the sgs1 strain (AID 173);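 note: 0% = growth of vehicle-only control cultures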; conditions: S. cerevisiae sgs1 mutant, active compounds read high
Outline: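 Inhibition of yeast growth served as the measure. The mutant strain was treated with each compound, and growth was normalised to cultures receiving vehicle alone.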

[15] = NCI Yeast Anticancer Drug Screen. Data for the mlh1 rad18 strain (AID 175); conditions: S. cerevisiae mlh1 rad18 strain growth inhibition, active compounds read high
Outline: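 Compound-treated yeast growth, normalised to vehicle controls. Strain bears defined DNA repair mutations.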

[16] = NCI Yeast Anticancer Drug Screen. Data for the rad18 strain (AID 177); conditions: S. cerevisiae rad18 mutant growth inhibition, active compounds read high
Outline: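 Inhibition values reflect reduced yeast growth compared with vehicle-treated controls, using a strain engineered with a DNA damage repair defect.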

[17] = at 5.0 µM (retest, dose inferred, filed as 0.5)
[18] = at 50.0 µM (retest, dose inferred, filed as 5.0)

Measured: growth inhibition

O=C1/C(=C/c2ccc(Cl)c(Cl)c2)CNC/C1=C\c1ccc(Cl)c(Cl)c1
active: [1]; at 33.0 µM 76% | [1]; at 100.0 µM 93% | [2]; at 100.0 µM 95% | [4]; at 100.0 µM 94% | [5]; at 100.0 µM 95% | [6]; at 33.0 µM 74% | [6]; [18] 74% | [6]; at 50.0 µM 89.8% | [6]; at 100.0 µM 93% | [7]; at 100.0 µM 92% | [8]; at 50.0 µM 89.6% | [9]; at 100.0 µM 79% | [10]; at 50.0 µM 90.4% | [11]; [18] 82% | [11]; at 50.0 µM 91.8% | [11]; at 100.0 µM 92% | [12]; at 33.0 µM 96% | [12]; at 100.0 µM 97% | [13]; at 100.0 µM 94% | [14]; at 33.0 µM 78% | [14]; at 100.0 µM 94% | [15]; [18] 86% | [15]; at 50.0 µM 90.3% | [16]; at 100.0 µM 94%
inactive: [1]; at 1.2 µM 22% | [1]; at 3.7 µM 22% | [1]; at 11.0 µM 27% | [2]; at 1.2 µM 28% | [2]; at 3.7 µM 25% | [2]; at 11.0 µM 29% | [2]; at 33.0 µM 63% | [3]; at 1.2 µM 14% | [3]; at 3.7 µM 27% | [3]; at 11.0 µM 19% | [3]; at 33.0 µM 32% | [3]; at 100.0 µM 32% | [4]; at 1.2 µM 5% | [4]; at 3.7 µM 13% | [4]; at 11.0 µM 35% | [4]; at 33.0 µM 69% | [5]; at 1.2 µM 12% | [5]; at 3.7 µM 20% | [5]; [17] 19% | [5]; at 11.0 µM 29% | [5]; at 33.0 µM 68% | [5]; [18] 62% | [5]; at 50.0 µM 50% | [6]; at 1.2 µM 25% | [6]; at 3.7 µM 23% | [6]; [17] -9% | [6]; at 11.0 µM 41% | [7]; at 1.2 µM 7% | [7]; at 3.7 µM 8% | [7]; at 11.0 µM 20% | [7]; at 33.0 µM 52% | [8]; [17] 27% | [8]; [18] 66% | [9]; at 1.2 µM 15% | [9]; at 3.7 µM 7% | [9]; at 11.0 µM 29% | [9]; at 33.0 µM 48% | [10]; [17] 10% | [10]; [18] 42% | [11]; at 1.2 µM -8% | [11]; at 3.7 µM -9% | [11]; [17] 20% | [11]; at 11.0 µM 13% | [11]; at 33.0 µM 69% | [12]; at 1.2 µM 1% | [12]; at 3.7 µM 0% | [12]; at 11.0 µM -12% | [13]; at 1.2 µM 5% | [13]; at 3.7 µM 13% | [13]; at 11.0 µM 35% | [13]; at 33.0 µM 69% | [14]; at 1.2 µM 29% | [14]; at 3.7 µM 33% | [14]; at 11.0 µM 49% | [15]; [17] 6% | [16]; at 1.2 µM 25% | [16]; at 3.7 µM 16% | [16]; at 11.0 µM 33% | [16]; at 33.0 µM 64%

OC1(C#CI)CCCCC1
inactive: [1]; at 1.2 µM 1% | [1]; at 3.7 µM 43% | [2]; at 1.2 µM -4% | [2]; at 3.7 µM 38% | [3]; at 1.2 µM -16% | [3]; at 3.7 µM 40% | [4]; at 1.2 µM -7% | [4]; at 3.7 µM -3% | [5]; at 1.2 µM -6% | [5]; at 3.7 µM 58% | [5]; [17] 67% | [6]; at 1.2 µM -4% | [6]; at 3.7 µM 6% | [6]; [17] -18% | [7]; at 1.2 µM -2% | [7]; at 3.7 µM 32% | [8]; [17] -20% | [9]; at 1.2 µM -11% | [9]; at 3.7 µM -5% | [10]; [17] -28% | [11]; at 1.2 µM -19% | [11]; at 3.7 µM 12% | [11]; [17] -35% | [12]; at 1.2 µM -7% | [12]; at 3.7 µM 28% | [13]; at 1.2 µM -14% | [13]; at 3.7 µM 17% | [14]; at 1.2 µM 1% | [14]; at 3.7 µM 37% | [15]; [17] -52% | [16]; at 1.2 µM 3% | [16]; at 3.7 µM 60%
active: [1]; at 11.0 µM 96% | [1]; at 33.0 µM 98% | [1]; at 100.0 µM 99% | [2]; at 11.0 µM 96% | [2]; at 33.0 µM 99% | [2]; at 100.0 µM 99% | [3]; at 11.0 µM 96% | [3]; at 33.0 µM 99% | [3]; at 100.0 µM 99% | [4]; at 11.0 µM 88% | [4]; at 33.0 µM 99% | [4]; at 100.0 µM 99% | [5]; at 11.0 µM 98% | [5]; at 33.0 µM 99% | [5]; [18] 97% | [5]; at 50.0 µM 99.7% | [5]; at 100.0 µM 99% | [6]; at 11.0 µM 89% | [6]; at 33.0 µM 99% | [6]; [18] 98% | [6]; at 50.0 µM 99.5% | [6]; at 100.0 µM 100% | [7]; at 11.0 µM 98% | [7]; at 33.0 µM 99% | [7]; at 100.0 µM 100% | [8]; [18] 97% | [8]; at 50.0 µM 98.6% | [9]; at 11.0 µM 82% | [9]; at 33.0 µM 99% | [9]; at 100.0 µM 99% | [10]; [18] 98% | [10]; at 50.0 µM 99.2% | [11]; at 11.0 µM 97% | [11]; at 33.0 µM 99% | [11]; [18] 97% | [11]; at 50.0 µM 99.3% | [11]; at 100.0 µM 99% | [12]; at 11.0 µM 98% | [12]; at 33.0 µM 99% | [12]; at 100.0 µM 100% | [13]; at 11.0 µM 96% | [13]; at 33.0 µM 99% | [13]; at 100.0 µM 99% | [14]; at 11.0 µM 96% | [14]; at 33.0 µM 99% | [14]; at 100.0 µM 99% | [15]; [18] 97% | [15]; at 50.0 µM 99.1% | [16]; at 11.0 µM 96% | [16]; at 33.0 µM 99% | [16]; at 100.0 µM 99%

COc1ccc2nc3cccc([N+](=O)[O-])c3c(NCCNCCO)c2c1
active: [1]; at 3.7 µM 90% | [1]; at 11.0 µM 95% | [1]; at 33.0 µM 96% | [1]; at 100.0 µM 96% | [2]; at 100.0 µM 70% | [3]; at 33.0 µM 92% | [3]; at 100.0 µM 96% | [4]; at 100.0 µM 75% | [5]; at 3.7 µM 81% | [5]; at 11.0 µM 93% | [5]; at 33.0 µM 94% | [5]; [18] 98% | [5]; at 50.0 µM 85% | [5]; at 100.0 µM 95% | [6]; at 3.7 µM 75%
inactive: [1]; at 1.2 µM 69% | [2]; at 1.2 µM -3% | [2]; at 3.7 µM 3% | [2]; at 11.0 µM 20% | [2]; at 33.0 µM 49% | [3]; at 1.2 µM 2% | [3]; at 3.7 µM 18% | [3]; at 11.0 µM 61% | [4]; at 1.2 µM -2% | [4]; at 3.7 µM 1% | [4]; at 11.0 µM 23% | [4]; at 33.0 µM 69% | [5]; at 1.2 µM 41% | [5]; [17] 36% | [6]; at 1.2 µM 17%
